# “And” between values parts separate entries of the source, which are not always exact repeats. Equal entries are not always repeated. Compounds without any hit were thinned out: in the full panel of roughly 83,000, 20% have a hit.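 Each cell line was grown in a 96-well plate and treated with one concentration of compound for 48 hours. Values below 10 were considered active.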 Unmarked numbers belong to inactive results. The source made the active and inactive calls.
# System: UACC-62 melanoma
# Experiment: NCI-60 one-dose screen, 48 h (100 = growth as untreated, 0 = no growth, -100 = all killed)
# Details: 10 µM unless noted
row,SMILES,growth
1,COC(=O)C1=CO[C@@H](OC2OC(CO)C(O)C(O)C2O)[C@H]2[C@@H](C)[C@@H](O)[C@@H](O)[C@@H]12 (some centres undefined),89.9% [100 µM] and 99.1% [100 µM]
2,COc1ccc(C)cc1NC(=S)C#N,74.4% [100 µM] and 31.4% [100 µM]
3,CCCCCCSC[C@H](OC(C)=O)[C@@H](OC(C)=O)[C@@H](OC(C)=O)[C@@H](COC(C)=O)OC(C)=O,51.3% [100 µM] and 71.8% [100 µM]
4,O=C1c2ccccc2-c2c1c1ccccc1c(=O)n2CCO,-21.8% [100 µM] (active) and -78.7% [100 µM] (active)
5,O=C1c2cccnc2-c2nccc3ccnc1c23,-95.5% [100 µM] (active) and -100% [100 µM] (active)
6,COc1cc2c(cc1-c1coc3cc(O)ccc3c1=O)OCO2,58.8% [100 µM] and 55% [100 µM]
7,COc1c(O)ccc(C2=Cc3ccc(O)cc3OC2)c1OC,-72.2% [100 µM] (active) and -24.7% [100 µM] (active)
8,Cc1ccc(OCC2OC(n3cnc4c(Cl)nc(Cl)nc43)CC2Oc2ccc(C)cc2)cc1 (centres undefined),-90.8% [100 µM] (active) and -89.2% [100 µM] (active)
9,C=CC1=C(C)C2=NC1=CC1=NC(=C(CC)/C1=C\O)C=C1N=C3C(=C1C)C(=O)[C@H](C(=O)OC)C3=C1NC(=C2)[C@@H](C)[C@@H]1CCC(=O)O,-28.7% [100 µM] (active) and 0.467% [100 µM] (active)

# Reference: PubChem BioAssay (NCI)
